This is an account of results in PubChem BioAssay.

Active and inactive are the calls of the source.

The nature of assay [1]: small molecules captured by biotinylated probe aFSTL3 – biochemical, small-molecule microarray, fluorescence 635/667, stem cell growth factor project, primary screen (AID 1064).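 Also: measures binding of the biotinylated anti-FSTL3 antibody to printed compounds.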 The settings on record: higher = more signal.
The nature of assay [2]: binders from COS7 lysate, DM2A8 probe, primary screen, torsin A project, cell lysate, small-molecule microarray, fluorescence 635/667 (AID 1065). The settings on record: higher = more signal, COS7 lysate expressing mutant human TOR1A.
The nature of assay [3]: small molecules captured by biotinylated probe aFGF2 – biochemical, small-molecule microarray, fluorescence 635/667, stem cell growth factor project, primary screen (AID 1067).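 Also: measures binding of biotinylated aFGF2 protein to printed compounds on slides; z-score merges feature fluorescence and signal-to-noise across triplicate slides.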 Particulars: higher = more signal.
A short description of assay [4]: small molecules captured by biotinylated probe aFGF10 – biochemical, small-molecule microarray, fluorescence 635/667, stem cell growth factor project, primary screen (AID 1071).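 Also: score merges 667 nm spot intensity and signal to noise from triplicate slides.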 Particulars: higher = more signal.
The target in assay [5] is Neurogenic locus notch homolog protein 2 (Homo sapiens) (UniProt Q04721). Put plainly: small molecules binding Notch2 protein – biochemical, small-molecule microarray, 635 nm fluorescence, stem cell growth factors, primary screen (AID 1073). The settings on record: higher = more signal.
Sequence of Neurogenic locus notch homolog protein 2 (Homo sapiens) (Q04721 whole entry, looked up, canonical isoform): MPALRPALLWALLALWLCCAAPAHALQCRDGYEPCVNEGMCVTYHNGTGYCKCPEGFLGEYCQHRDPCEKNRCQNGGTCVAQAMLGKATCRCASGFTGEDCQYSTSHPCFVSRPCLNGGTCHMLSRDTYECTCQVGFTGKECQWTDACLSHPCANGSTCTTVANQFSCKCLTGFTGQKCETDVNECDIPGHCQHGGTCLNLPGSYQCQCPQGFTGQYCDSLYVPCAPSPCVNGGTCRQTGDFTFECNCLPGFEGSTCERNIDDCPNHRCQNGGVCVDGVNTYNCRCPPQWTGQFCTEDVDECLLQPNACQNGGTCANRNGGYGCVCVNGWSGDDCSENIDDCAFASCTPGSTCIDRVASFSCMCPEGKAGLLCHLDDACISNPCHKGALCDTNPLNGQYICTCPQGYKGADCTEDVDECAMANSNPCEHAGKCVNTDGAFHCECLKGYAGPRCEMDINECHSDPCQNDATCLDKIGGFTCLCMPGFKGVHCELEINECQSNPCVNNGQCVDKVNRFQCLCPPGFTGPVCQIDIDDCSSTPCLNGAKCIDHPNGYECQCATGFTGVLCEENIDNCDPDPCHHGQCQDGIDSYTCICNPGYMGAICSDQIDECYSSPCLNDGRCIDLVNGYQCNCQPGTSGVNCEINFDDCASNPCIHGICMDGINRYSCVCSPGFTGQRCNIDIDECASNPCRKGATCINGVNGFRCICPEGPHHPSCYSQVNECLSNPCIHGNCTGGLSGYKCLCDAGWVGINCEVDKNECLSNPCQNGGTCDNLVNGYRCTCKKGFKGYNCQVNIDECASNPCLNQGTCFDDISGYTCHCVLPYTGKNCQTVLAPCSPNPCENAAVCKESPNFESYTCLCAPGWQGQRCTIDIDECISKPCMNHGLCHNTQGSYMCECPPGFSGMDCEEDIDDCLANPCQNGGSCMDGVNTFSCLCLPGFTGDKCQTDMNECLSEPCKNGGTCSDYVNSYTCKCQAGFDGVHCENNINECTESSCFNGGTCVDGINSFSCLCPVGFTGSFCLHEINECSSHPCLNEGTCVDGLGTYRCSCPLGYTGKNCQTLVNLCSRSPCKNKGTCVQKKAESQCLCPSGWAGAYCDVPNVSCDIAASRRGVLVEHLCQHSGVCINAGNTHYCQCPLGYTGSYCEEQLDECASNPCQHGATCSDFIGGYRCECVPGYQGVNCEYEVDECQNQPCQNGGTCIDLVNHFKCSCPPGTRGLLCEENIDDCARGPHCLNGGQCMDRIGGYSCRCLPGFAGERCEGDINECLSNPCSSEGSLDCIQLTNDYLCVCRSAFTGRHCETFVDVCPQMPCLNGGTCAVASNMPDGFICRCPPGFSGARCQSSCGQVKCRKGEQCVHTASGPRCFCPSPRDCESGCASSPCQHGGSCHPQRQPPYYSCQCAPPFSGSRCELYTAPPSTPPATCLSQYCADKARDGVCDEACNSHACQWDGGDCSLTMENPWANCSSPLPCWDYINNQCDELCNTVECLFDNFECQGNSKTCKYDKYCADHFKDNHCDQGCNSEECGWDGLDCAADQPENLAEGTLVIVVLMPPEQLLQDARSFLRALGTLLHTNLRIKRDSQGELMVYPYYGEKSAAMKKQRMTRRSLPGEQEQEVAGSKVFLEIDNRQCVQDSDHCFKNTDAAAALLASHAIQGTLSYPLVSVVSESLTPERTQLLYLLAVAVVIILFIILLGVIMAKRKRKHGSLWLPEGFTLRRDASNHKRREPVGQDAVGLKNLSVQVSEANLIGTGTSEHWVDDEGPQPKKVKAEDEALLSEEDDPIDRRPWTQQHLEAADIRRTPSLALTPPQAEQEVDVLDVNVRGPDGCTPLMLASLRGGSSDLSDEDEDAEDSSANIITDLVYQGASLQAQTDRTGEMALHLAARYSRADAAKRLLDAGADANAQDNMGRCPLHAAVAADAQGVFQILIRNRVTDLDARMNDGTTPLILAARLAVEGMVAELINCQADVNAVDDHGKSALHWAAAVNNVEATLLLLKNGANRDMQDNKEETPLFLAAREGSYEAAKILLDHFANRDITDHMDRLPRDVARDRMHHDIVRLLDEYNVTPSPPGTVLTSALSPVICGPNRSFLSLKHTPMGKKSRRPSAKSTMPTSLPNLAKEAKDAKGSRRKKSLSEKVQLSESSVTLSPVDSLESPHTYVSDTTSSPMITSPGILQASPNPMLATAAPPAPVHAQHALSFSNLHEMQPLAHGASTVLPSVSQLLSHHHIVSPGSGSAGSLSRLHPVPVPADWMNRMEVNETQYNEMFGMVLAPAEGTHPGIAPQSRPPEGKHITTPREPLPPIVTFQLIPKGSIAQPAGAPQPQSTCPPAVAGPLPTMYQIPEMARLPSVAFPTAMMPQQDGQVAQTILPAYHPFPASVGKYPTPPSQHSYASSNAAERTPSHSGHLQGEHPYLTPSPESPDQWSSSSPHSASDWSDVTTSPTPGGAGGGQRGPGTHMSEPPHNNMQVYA
Assay [6] addresses Pro-neuregulin-1, membrane-bound isoform (Homo sapiens) (UniProt Q02297). Nature of the assay: small molecules binding neuregulin-1 protein – biochemical, small-molecule microarray, fluorescence 635/667, psychiatric disease protein project, primary screen (AID 1075).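 Also: score combines 667 nm spot fluorescence with signal to noise.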 Particulars: NRG1 binding, 635 nm fluorescence, higher = more signal.
Assay [7] deals with Neuregulin-1 EGF-like domain. Nature of the assay: small molecules binding NRG1 EGF domain – biochemical, small-molecule microarray, 635 nm fluorescence, primary screen (AID 1081).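 Also: binding of the protein to compounds printed on small-molecule microarray slides.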 Particulars: higher = more signal.
The nature of assay [8]: FRG1 expression reporter modulators in myotubes – cell-based, C2C12 myotubes, firefly/Renilla luciferase, luminescence, FRG1 inhibition for FSHD, primary screen (AID 1084). The settings on record: FRG1 promoter luciferase, higher = more signal, called active from +8 up or from −8 down.
A short description of assay [9]: small molecules captured by biotinylated probe aFST – biochemical, small-molecule microarray, fluorescence 635/667, stem cell growth factor project, primary screen (AID 1086).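 Also: score merges 667 nm fluorescence with signal-to-noise of each printed compound spot.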 The settings on record: higher = more signal.
Assay [10] is described as follows: binders of probe aHhip on microarray, primary screen, stem cell growth factor project, biochemical, small-molecule microarray, fluorescence 635/667 (AID 1087).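 Also: score merges spot fluorescence at 667nm with spot signal to noise ratio.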 Particulars: higher = more signal.

Sequence of Pro-neuregulin-1, membrane-bound isoform (Homo sapiens) (Q02297 whole entry, looked up, the tested form may be a part, canonical isoform): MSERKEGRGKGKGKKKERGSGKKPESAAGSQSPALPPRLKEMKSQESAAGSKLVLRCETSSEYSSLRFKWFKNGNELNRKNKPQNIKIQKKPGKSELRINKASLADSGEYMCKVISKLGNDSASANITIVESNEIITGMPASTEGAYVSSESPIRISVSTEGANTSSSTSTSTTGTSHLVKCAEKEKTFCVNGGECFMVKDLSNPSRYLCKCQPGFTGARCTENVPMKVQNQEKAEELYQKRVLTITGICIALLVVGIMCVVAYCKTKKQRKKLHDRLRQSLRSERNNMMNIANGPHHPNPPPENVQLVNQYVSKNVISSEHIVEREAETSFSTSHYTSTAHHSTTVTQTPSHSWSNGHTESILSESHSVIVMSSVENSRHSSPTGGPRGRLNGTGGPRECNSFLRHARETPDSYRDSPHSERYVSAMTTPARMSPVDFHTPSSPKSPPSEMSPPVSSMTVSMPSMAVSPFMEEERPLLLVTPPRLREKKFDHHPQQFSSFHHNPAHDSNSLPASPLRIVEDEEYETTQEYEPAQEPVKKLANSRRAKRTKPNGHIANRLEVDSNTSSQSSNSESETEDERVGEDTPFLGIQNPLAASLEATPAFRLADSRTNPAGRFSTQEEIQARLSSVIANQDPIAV

As to `CC(C)c1ccc(NN2C(C(O)c3ccc(C#N)cc3)C=CC3C(=O)N(c4ccccc4)C(=O)C32)cc1` (stereo not given), the composite z-score came to 0.546 in [1]; 0.0853 in [2]; 0.105 in assay [3]; 1.15 in [4]; 1.72 in assay [5]; 1.87 in assay [6]. Besides, the composite z-score was 1 in assay [7], 1.8 in assay [9] and -0.0704 in assay [10]. For the same compound, in [8], the z-score was -2.97 (inactive).

For the compound `COc1ccc([Si](C)(C)[C@H]2[C@H](CC(=O)N(CCO)Cc3ccccc3)O[C@@]3(C(=O)N(C)c4c(Br)cc(C)cc43)[C@@H]2C)cc1`, the composite z-score was 0.145 in assay [1]; 0.671 in assay [2]; -0.0861 in assay [3]; 0.208 in assay [4]; -0.0381 in assay [5]; 0.435 in assay [6]. Moreover, the composite z-score was 1.22 in assay [7], 0.152 in assay [9] and 0.107 in assay [10]. Further, the z-score in assay [8] is -2.73 (inactive).

For `COc1cc2c(cc1O)C(c1ccc(CN3CCCC3)cc1)N(Cc1cc3c(cc1Br)OCO3)CC2` (stereo not given), the composite z-score is -0.373 in [1]; -0.311 in [2]; -0.0351 in [3]; 0.183 in assay [4]; 0.963 in [5]; 0.729 in assay [6]. In addition, the composite z-score in assay [7] was 0.784; in assay [9], 0.296; in assay [10], -0.201. Also, the z-score in assay [8] was 0.0296 (inactive).

`O=C1NC(=O)C2C1C=CC(C(O)c1ccco1)N2Nc1ccc(Cl)cc1Cl` (stereo not given): the composite z-score was 0.388 in assay [1]; -0.13 in [2]; -0.0375 in [3]; -0.0728 in assay [4]; 0.42 in assay [5]; 0.825 in assay [6]. Besides, the results for the composite z-score in [7], in [9] and in assay [10] were 1.24, 0.549 and -0.126, respectively. Moreover, in [8], the z-score was 1.62 (inactive).

For `CCOC(=O)C1=C[C@@H](C(C)C)N(S(=O)(=O)c2ccc(C)cc2)[C@H]1c1ccc(C(F)(F)F)cc1`, the composite z-score is -0.235 in [1]; 0.231 in assay [2]; 0.112 in assay [3]; 1.05 in assay [4]; 1.67 in assay [5]; 0.497 in assay [6]. For the same compound, the composite z-score in [7] is 1.22; in assay [9] it was 1.69; in [10] it was 0.0873. The z-score in assay [8] was -2.54 (inactive).

Regarding `[N-]=[N+]=Nc1ccccc1C[C@@]1(C(=O)N2CCOCC2)N=C(c2ccc(OCCCO)cc2)O[C@@H]1c1ccccc1`, the composite z-score in assay [1] was -0.4; in assay [2] it was -0.121; in assay [3], 0.0324; in assay [4], 1.11; in assay [5], 1.3; in assay [6], 1.06. Moreover, the composite z-score in [7] was 1.18; in assay [9] it was 1.71; in assay [10], -0.112. The z-score in assay [8] was -3.93 (inactive).

In the case of `CC(C)[Si](C#C[Si](C(C)C)(C(C)C)C(C)C)(O[C@H](c1ccccc1)c1cn(Cc2ccccc2)nn1)C(C)C`, the composite z-score in assay [1] is -0.353; in assay [2], 0.213; in [3], -0.1; in [4], 0.311; in assay [5], 0.615; in assay [6], -0.16. Besides, the values for the composite z-score in assay [7], in [9] and in [10] were 0.928, 0.276 and 0.0808, respectively. Moreover, in assay [8], the z-score is 0.133 (inactive).

As for `COCC(=C=CC[C@H](O)c1ccccc1OCCO)C[C@H](O)c1ccccn1`, the composite z-score was -0.109 in assay [1]; -0.169 in assay [2]; -0.128 in [3]; 0.4 in [4]; -0.548 in assay [5]; -0.409 in assay [6]. Besides, the composite z-score was 0.0876 in assay [7], 0.0547 in assay [9] and -0.0994 in assay [10]. The z-score in assay [8] is -0.996 (inactive).

Consider `CC(=O)N1CC2(CC2)CC1c1ccccc1` (stereo not given), for which the composite z-score in [1] is 0.392; in [2] it was 1.04; in assay [3] it was -0.14; in assay [4], 0.242; in assay [5], 0.437; in assay [6], 0.163. Moreover, the values for the composite z-score in assay [7], in [9] and in [10] were 0.413, 0.661 and 0.533, respectively. The z-score in [8] was 2.2 (inactive).

For the compound `COCCOC(=O)N1C(=O)[C@@]2(c3cc(C#CCC(C(=O)OC)C(=O)OC)ccc31)[C@H](c1ccc(OCCO)cc1)N1[C@H](c3ccccc3)[C@H](c3ccccc3)OC(=O)[C@H]1[C@@H]2C(=O)N1CCc2cc(OC)c(OC)cc2C1`, the composite z-score is 0.119 in assay [1]; 0.351 in [2]; -0.0985 in assay [3]; 0.953 in assay [4]; 1.21 in assay [5]; 1.54 in assay [6]. Besides, the composite z-score in [7] was 1.25; in [9], 0.47; in assay [10], -0.131. Moreover, the z-score in assay [8] is 0.913 (inactive).

In the case of `CC(C)C(O)C1C=CC2C(=O)N(c3ccccc3)C(=O)C2N1Nc1ccccc1` (stereo not given), the composite z-score in assay [1] was -0.393; in [2] it was 0.466; in assay [3] it was 0.0293; in assay [4], 0.79; in assay [5], 1.49; in [6], 1.24. Besides, the composite z-score amounted to 1.39 in [7], 1.53 in assay [9] and 0.158 in assay [10]. The z-score in assay [8] was 0.33 (inactive).

In the case of `NCCCCCNC(=O)[C@H]1C[C@H]2C(=O)N3CCC[C@H]3C(=O)N2[C@H]1c1cccc(OCCO)c1`, the composite z-score in [1] was 1.46; in [2] it was 0.161; in [3] it was -0.0448; in assay [4] it was 0.179; in assay [5], -0.0052; in assay [6], 1.52. The composite z-score in assay [7] stood at 1.43; in [9] it was 0.534; in assay [10] it was 0.0873. Also, the z-score in assay [8] was 1.91 (inactive).

Consider `CC(C)C(CO)N1C(=O)[C@@H]2[C@H]3C(=O)OCC=C[C@H]3OC23C=CCN(c2ccc(Cl)cc2)C(=O)[C@@H]13` (stereo not given in full), for which the composite z-score in [1] was -0.0597; in assay [2], -0.61; in assay [3], -0.141; in [4], -0.385; in assay [5] it was -0.659; in [6], -0.7. Further, the composite z-score was 0.436 in assay [7], -0.243 in assay [9] and -0.313 in [10]. In [8], the z-score was -0.459 (inactive).

Regarding `C=CCC(OC(C)=O)[C@@H]1[C@@H](N(Cc2ccc(-c3cccc(C(F)(F)F)c3)o2)C(=O)c2ccc(-c3ccccc3)cc2)c2cc(OCCCO)ccc2N1C(=O)Cc1ccc2ccccc2c1` (stereo not given in full), the composite z-score was -0.414 in [1]; -0.732 in [2]; -0.0454 in assay [3]; -0.342 in [4]; -0.753 in assay [5]; -0.337 in assay [6]. Besides, the composite z-score in assay [7] is -0.0291; in [9], 1.09; in assay [10], 0.0156. For the same compound, in assay [8], the z-score was -0.0069 (inactive).

On to `COc1cc(C(O)C2C=CC3C(=O)N(C)C(=O)C3N2Nc2ccccc2)cc(OC)c1OC` (stereo not given), for which the composite z-score in assay [1] amounted to 1.3; in assay [2] it was 0.723; in assay [3], 0.341; in assay [4] it was 0.602; in assay [5] it was 1.25; in [6], 1.83. Further, the composite z-score was determined as 1.35 in [7], 1.53 in assay [9] and 0.592 in assay [10]. For the same compound, the z-score in assay [8] is -0.818 (inactive).

Take `[N-]=[N+]=NCc1ccccc1C[C@@]1(C(N)=O)N=C(c2ccc(OCCCO)cc2)O[C@@H]1c1ccccc1`: the composite z-score in [1] was 0.218; in assay [2] it was -0.173; in [3] it was -0.0592; in assay [4], -0.257; in assay [5] it was 0.608; in assay [6], 2.15. Besides, the composite z-score in assay [7] turned out to be 1.16; in assay [9] it was 0.249; in assay [10], 0.107. For the same compound, the z-score in assay [8] is -1.67 (inactive).
